Laboratory results as given in PubChem BioAssay (NCI).
This is part of a sample that, as a whole, favours compounds with a hit. Of some 83,000 tested, about 20% had one in any assay.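 A percent growth of 40 corresponds to 60% growth inhibition; 0 means no net growth; -100 means all cells died. Active threshold: below 10.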 Values without a mark were called inactive. Calls of active or inactive are those of the source.

Tested on: HOP-62 NSCLC
Assay: NCI-60 one-dose screen, 48 h (100 = growth as untreated, 0 = no growth, -100 = all killed)
Conditions: 10 µM unless noted

SMILES | growth
CCCCCCCCCCCCCC1=NCC[N+]1(CCO)Cc1ccccc1 (centres undefined) | -82.6% (active)
Nc1c(C(=O)Nc2cccc3ccccc23)sc2nc3c(cc12)CCCCC3 | 38.9%
Cc1c(Cl)cccc1NC(=O)c1sc2nc3c(cc2c1N)CCCCCC3 | 30.6%
N#Cc1c(-c2ccc(F)cc2)nc(N=Nc2c(O)[nH]c3ccc(Cl)cc23)nc1N1CCOCC1 | 11.6%
Cc1ccccc1NC(=O)c1sc2nc(C)c(C(C)O)cc2c1N (centres undefined) | 45.1%
COc1cc(F)c(-c2nc3c(C)cccc3n2Cc2c(F)cccc2F)c(F)c1 | 83.3%
Oc1ccc(CNNc2ccnc3c(O)cccc23)c2cccnc12 | 25.2%
CC1(C)Cc2c(Br)c(Br)c(Br)c(OCC(O)CN3CCOCC3)c2O1 (centres undefined) | 97.3%
CCCCCOC(=O)c1ccccc1O | 85.4%
C=C1C(=O)O[C@H]2[C@H]1CC/C(COC(=O)CCCCCCCCC(=O)OC/C1=C/CC[C@@]3(C)O[C@H]3[C@H]3OC(=O)C(=C)[C@@H]3CC1)=C\CC[C@@]1(C)O[C@@H]21 | 60.2%
C=C1C(=O)O[C@H]2[C@H]1CCC(/C=N/c1ncc(Br)cc1N)=C\CC[C@@]1(C)O[C@@H]21 | 67.3%
O=C1CCC23OC(c4ccccc4N12)C(O)C(O)C3O (centres undefined) | 104%

Tested on: NCI-H460 lung
Assay: as above
Conditions: 10 µM unless noted

SMILES | growth
CC(C)CSc1nc(Nc2ccccc2)c(C#N)c(-c2ccc(F)cc2)n1 | 3.5% (active)
CCCCC(=O)Nc1c(C(=O)Nc2ccccc2)sc2nc3c(cc12)C(OC(=O)CCCC)CCC3 (centres undefined) | 85.9%
COC(=O)[C@]1(C)CCC[C@]2(C)[C@H]3C[C@H]4C(C(C)C)=C[C@]3(CC[C@H]21)[C@@H]1C(=O)N(CCC#N)C(=O)[C@@H]14 | 101%
CCN1CCN(c2ccc(NC(=O)Nc3nc4ccc(-c5ccccc5OC)cc4s3)cc2)CC1 | -64.4% (active)
C[C@H]1[C@H](C)CC[C@]2(C(=O)OCCOCCOCC[P+](c3ccccc3)(c3ccccc3)c3ccccc3)CC[C@]3(C)C(=CC[C@@H]4[C@@]5(C)CC[C@H](OC(=O)C(Cl)Cl)C(C)(C)[C@@H]5CC[C@]43C)[C@H]12 | 6.27% (active)
COc1ccc(/C(=N\O)c2cc(C)c(OC)c(C)c2)cc1O | 9.22% (active)
O=C(Nc1nccs1)c1noc2ccccc12 | 96.6%
CCOc1ccccc1C(=O)/C=C/c1cc2ccccc2[nH]c1=O | -4.96% (active)
Cc1ccc(-c2nc(C#N)c(S(=O)(=O)N(C)CCO)o2)cc1 | 89.3%
Cc1ccc(C2CC(c3ccc(Nc4nc(NCCO)nc(NCCO)n4)cc3)=NN2c2ccc(Cl)cc2)cc1 (centres undefined) | 26.6%
CN(C)CCCn1c2c(c3cc(-c4cccc(S(N)(=O)=O)c4)ccc3c1=O)C(=O)c1ccccc1-2 | 14.1%
C=C(C)[C@@H]1CC[C@]2(C(=O)OCCOCCOCC[P+](c3ccccc3)(c3ccccc3)c3ccccc3)CC[C@]3(C)[C@H](CC[C@@H]4[C@@]5(C)CC[C@H](OC(=O)C(Cl)Cl)C(C)(C)[C@@H]5CC[C@]43C)[C@@H]12 | -13.3% (active)
COC(=O)/C=C/c1cc(OC(C)=O)c2c(c1)C(C(=O)OC)C(c1ccc(OC(C)=O)c(OC(C)=O)c1)O2 (centres undefined) | 13.8%
O=C(Nc1ccc(S(=O)(=O)NC2CCCCCC2)cc1)C(c1ccccc1)S(=O)(=O)c1ccc(F)cc1 (centres undefined) | 1.37% (active)
COc1ccc2cc(/C=C3\N=C(c4cc(OC)c(OC)c(OC)c4)OC3=O)c(OC)nc2c1 | 111%
N#Cc1ccc(C2C3=C(CCCC3=O)OC3=C2C(=O)c2ccccc2C3=O)cc1 (centres undefined) | 103%
COCCOCCOCc1n(Cc2ccc3ccccc3c2)c2ccccc2[n+]1Cc1ccc2ccccc2c1 | 10.3%
CC(=O)Nc1c(C(=O)Nc2ccccc2)sc2nc3c(cc12)C(OC(C)=O)CCC3 (centres undefined) | 108%
CCc1ccc(OCc2ccccc2C(=O)Nc2ccc3nc(C)cc(N)c3c2)cc1 | -67.6% (active)

SMILES | growth
COc1ccc(C2C(c3ccccc3)C(=O)N2c2cc(OC)c(OC)c(OC)c2)cc1I (centres undefined) | 4.29% (active)
COc1cc(/C=C/C(=O)c2cccs2)ccc1OCc1ccc(Cl)nc1 | 83.6%
C=C1C(=O)O[C@H]2[C@H]1CC/C(COC(=O)CCCCCCC(=O)OC/C1=C/CC[C@@]3(C)O[C@H]3[C@H]3OC(=O)C(=C)[C@@H]3CC1)=C\CC[C@@]1(C)O[C@@H]21 | 77.7%
COc1ccc(C2CC(c3ccc(OC)cc3O)=NN2c2ccc(S(N)(=O)=O)cc2)cc1 (centres undefined) | 14%
CCCn1cc(/C=N\N=C2\C(=O)Nc3ccc(C)cc32)c2ccccc21 | 32.1%
N#Cc1c(-c2ccc(Cl)cc2)cc(-c2cc3ccccc3o2)nc1SCC(=O)c1ccc(Cl)cc1 | 107%
CCCCCCCCCCCCCC1=NCC[N+]1(CCO)Cc1ccccc1 (centres undefined) | -81.3% (active)
Nc1c(C(=O)Nc2cccc3ccccc23)sc2nc3c(cc12)CCCCC3 | 9.6% (active)
Cc1c(Cl)cccc1NC(=O)c1sc2nc3c(cc2c1N)CCCCCC3 | 8.77% (active)
N#Cc1c(-c2ccc(F)cc2)nc(N=Nc2c(O)[nH]c3ccc(Cl)cc23)nc1N1CCOCC1 | 51.8%
Cc1ccccc1NC(=O)c1sc2nc(C)c(C(C)O)cc2c1N (centres undefined) | 35.4%
COc1cc(F)c(-c2nc3c(C)cccc3n2Cc2c(F)cccc2F)c(F)c1 | 77.8%
Oc1ccc(CNNc2ccnc3c(O)cccc23)c2cccnc12 | 12.3%
CC1(C)Cc2c(Br)c(Br)c(Br)c(OCC(O)CN3CCOCC3)c2O1 (centres undefined) | 93.8%
CCCCCOC(=O)c1ccccc1O | 108%
C=C1C(=O)O[C@H]2[C@H]1CC/C(COC(=O)CCCCCCCCC(=O)OC/C1=C/CC[C@@]3(C)O[C@H]3[C@H]3OC(=O)C(=C)[C@@H]3CC1)=C\CC[C@@]1(C)O[C@@H]21 | 27.1%
C=C1C(=O)O[C@H]2[C@H]1CCC(/C=N/c1ncc(Br)cc1N)=C\CC[C@@]1(C)O[C@@H]21 | 58.3%
O=C1CCC23OC(c4ccccc4N12)C(O)C(O)C3O (centres undefined) | 112%
